The results in this text go back to PubChem BioAssay (Tox21).

Where “and” joins values, the source holds several entries; their conditions need not be identical. Equal values may be shown once. Records with an inconclusive call do not appear. A call without a number means that no potency is given here. The source holds several records for some structures; these can differ, active in one and inactive in another. Calls of active or inactive are those of the source. Calls come from the whole dose curve; as a rule, active = well fitted curve in the direction sought with a large enough effect in the repeat runs; inconclusive = weak or mixed curves; inactive = no such curve, though single readings can be large; an effect the other way counts as inactive or inconclusive.

A short description of one assay: qHTS RealTime-Glo MT Cell Viability Assay in HepG2 cells - 0 hour (AID 1224889). Note: nearly all actives have a fitted effect of over 50% in size. Note: potency is the fitted concentration of half-maximal effect. Particulars: RealTime-Glo luminescence; series mostly up to 76.8 µM; activity change, negative = cytotoxicity: at the top concentration. In a few lines: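 HepG2 cells (600/well) were dispensed with RealTime-Glo reagents, incubated 5 h at 37 °C, then treated with compounds in DMSO for up to 40 h. Nonlytic NanoLuc luminescence reflecting viable cells was read at each stated time point.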
(Quantitative high-throughput screening tests each substance at several concentrations.)
For `CCCCC(=O)O`, the Potency result is “inactive”.
Consider `CC(O)CNCC(C)O` (stereo not given), for which the Potency result was “inactive”.
Same read-out and setting: under `CC(C)c1ccc(C(C)C)cc1` stands “inactive”; under `NC1CCCCC1N` (stereo not given), “inactive”; under `CCCOCC(C)O` (stereo not given), “inactive”.
Still for that read-out and setting: then `Cc1ccc(C)c(S(=O)(=O)O)c1`, with “inactive”; and `CCCCCCCCO`, with “inactive”.
As to `C=CC(=O)NCOCCCC`, the Potency result was “inactive”.
Still for that read-out and setting: then `O=C1C(N(CO)C(=O)NCO)N(CO)C(=O)N1CO` (stereo not given), with “inactive”.
Same read-out and setting: under `NCCNCCNCCN` stands “inactive”.
For `COc1ccc(N)c(OC)c1`, the Potency entry was “inactive”.
Turning to `O=C(Cl)c1ccc(C(=O)Cl)cc1`, the Potency entry was “inactive”.
On the same count and under the same terms, under `CC(=O)OC(C)(C)C1CC=C(C)CC1` (stereo not given) stands “inactive”.
Same read-out and setting: under `CC(=O)OCCC(C)C` stands “inactive”; under `CO[Si](CCCNCCN)(OC)OC`, “inactive”.
On to `CCn1cc(C(=O)O)c(=O)c2cc3c(cc21)OCO3`, for which the Potency entry was “inactive”.
Turning to `CCCCCCCC(=O)O`, the Potency result was “inactive”.
Same read-out and setting: under `CCCCCC(C)=O` stands “inactive”; under `COc1cc(NC(=O)CC(C)=O)c(OC)cc1Cl`, “inactive”; under `COCN(COC)c1nc(N(COC)COC)nc(N(COC)COC)n1`, “inactive”.
On the same count and under the same terms, under `Brc1ccc(Oc2ccc(Br)cc2)cc1` stands “inactive”; under `O=C(NCC1CCCCN1)c1cc(OCC(F)(F)F)ccc1OCC(F)(F)F` (stereo not given), “inactive”.
Still for that read-out and setting: under `CCOC(=O)c1ccc(O)cc1` stands “inactive”.
`Oc1ccc(Cc2ccccc2O)cc1`: the Potency result is “inactive”.
On the same count and under the same terms, under `COC(=O)/C=C\C(=O)OC` stands “inactive”; under `Cc1ccc([N+](=O)[O-])cc1N`, “inactive”; under `CCOC(=O)CC(=O)OCC`, “inactive”.
On the same count and under the same terms, under `OCC(O)CS` (stereo not given) stands “inactive”; under `Cc1ccc(Cl)cc1`, “inactive”; under `O=c1n(CCCN2CCN(c3cccc(Cl)c3)CC2)nc2ccccn12`, 49 µM (active) and inactive.
Still for that read-out and setting: under `Nc1cccc(N)n1` stands “inactive”; under `CC1(C)C(=O)N(Cl)C(=O)N1Cl`, “inactive”; under `Cc1nnc(NS(=O)(=O)c2ccc(N)cc2)s1`, “inactive”.
Consider `CS(=O)(=O)c1ccc(Cl)cc1`, for which the Potency result is “inactive”.
With `Cc1ccccc1C=O`, the Potency result is “inactive”.
As for `N#CCC(=O)O`, the Potency entry was “inactive”.
Turning to `OCc1ccc(Cl)cc1Cl`, the Potency entry is “inactive”.

A short description of a further assay: A CellTox Green Cytotoxicity Assay to monitor cytotoxicity in HepG2 cells - 8 hour (AID 1224890). Note: nearly all actives have a fitted effect of over 45% in size. Note: potency is the fitted concentration of half-maximal effect. Particulars: CellTox Green fluorescence; series mostly up to 76.8 µM; cytotoxicity increase: at the top concentration. The procedure, abridged:
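Measurements at 0, 8, 16, 24, 32 and 40 h of treatment captured CellTox Green fluorescence in HepG2 cells that had been co-plated with reagent and preincubated 5 h at 37 C/5% CO2.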
With `CCCCC(=O)O`, the Potency entry was “inactive”.
Still for that read-out and setting: then `CC(O)CNCC(C)O` (stereo not given), with “inactive”; and `CC(C)c1ccc(C(C)C)cc1`, with “inactive”.
On the same count and under the same terms, then `NC1CCCCC1N` (stereo not given), with “inactive”; and `CCCOCC(C)O` (stereo not given), with “inactive”; and `Cc1ccc(C)c(S(=O)(=O)O)c1`, with “inactive”.
Regarding `CCCCCCCCO`, the Potency result was “inactive”.
As to `C=CC(=O)NCOCCCC`, the Potency entry is “inactive”.
Same read-out and setting: then `O=C1C(N(CO)C(=O)NCO)N(CO)C(=O)N1CO` (stereo not given), with “inactive”; and `NCCNCCNCCN`, with “inactive”.
Still for that read-out and setting: under `COc1ccc(N)c(OC)c1` stands “inactive”; under `O=C(Cl)c1ccc(C(=O)Cl)cc1`, “inactive”; under `CC(=O)OC(C)(C)C1CC=C(C)CC1` (stereo not given), “inactive”.
As to `CC(=O)OCCC(C)C`, the Potency result is “inactive”.
On the same count and under the same terms, then `CO[Si](CCCNCCN)(OC)OC`, with “inactive and 49 µM (active)”.
Take `CCn1cc(C(=O)O)c(=O)c2cc3c(cc21)OCO3`: the Potency result was “inactive”.
Still for that read-out and setting: then `CC1(C)[C@@H](O[C@H]2O[C@H](C(=O)O)[C@@H](O)[C@H](O)[C@H]2O[C@@H]2O[C@H](C(=O)O)[C@@H](O)[C@H](O)[C@H]2O)CC[C@]2(C)[C@H]3C(=O)C=C4[C@@H]5C[C@@](C)(C(=O)O)CC[C@]5(C)CC[C@@]4(C)[C@]3(C)CC[C@@H]12`, with “inactive”.
Same read-out and setting: under `CCCCCCCC(=O)O` stands “inactive”.
The same measure, in the same setting: under `CCCCCC(C)=O` stands “inactive”; under `COc1cc(NC(=O)CC(C)=O)c(OC)cc1Cl`, “inactive”.
In the case of `COCN(COC)c1nc(N(COC)COC)nc(N(COC)COC)n1`, the Potency entry is “inactive”.
The same measure, in the same setting: under `Brc1ccc(Oc2ccc(Br)cc2)cc1` stands “inactive”; under `O=C(NCC1CCCCN1)c1cc(OCC(F)(F)F)ccc1OCC(F)(F)F` (stereo not given), “inactive”; under `CCOC(=O)c1ccc(O)cc1`, “inactive”.
Still for that read-out and setting: then `Oc1ccc(Cc2ccccc2O)cc1`, with “inactive”; and `COC(=O)/C=C\C(=O)OC`, with “inactive”; and `Cc1ccc([N+](=O)[O-])cc1N`, with “inactive”.
As for `CCOC(=O)CC(=O)OCC`, the Potency result is “inactive”.
Still for that read-out and setting: then `OCC(O)CS` (stereo not given), with “inactive”; and `Cc1ccc(Cl)cc1`, with “inactive”.
As for `O=c1n(CCCN2CCN(c3cccc(Cl)c3)CC2)nc2ccccn12`, the “cytotoxicity increase” value is 14.5% [at 35.3 µM] (inactive).
On to `Nc1cccc(N)n1`, for which the Potency result was “inactive”.
Still for that read-out and setting: under `CC1(C)C(=O)N(Cl)C(=O)N1Cl` stands “inactive”.
On the same count and under the same terms, then `Cc1nnc(NS(=O)(=O)c2ccc(N)cc2)s1`, with “inactive”.
Regarding `CS(=O)(=O)c1ccc(Cl)cc1`, the “cytotoxicity increase” value is -3.11% (inactive).
For `Cc1ccccc1C=O`, the Potency entry is “inactive”.
For the compound `N#CCC(=O)O`, the Potency entry is “inactive”.
The same measure, in the same setting: under `OCc1ccc(Cl)cc1Cl` stands “inactive”.

Another assay in a line: qHTS assay to identify small molecule antagonists of the estrogen receptor alpha (ER-alpha) signaling pathway using the BG1 cell line in the presence of 0.1 nM 17-beta-estradiol - cell viability counter screen (AID 1259241). Note: nearly all actives have a fitted effect of over 40% in size. The conditions noted are these: VM7Luc4E2 (BG1) viability, CellTiter-Fluor protease, 22 h, 0.1 nM estradiol agonist added; series mostly up to 92.4 µM; activity change, negative = cytotoxicity: at the top concentration. The procedure, abridged:
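Cytotoxicity counter-screen: live-cell protease activity measured by fluorescence (30 min reagent step) in the same wells. Cells were VM7Luc4E2 with endogenous ER-alpha and ERE-driven luciferase, treated 22 hr at 37C alongside 0.1 nM 17beta-estradiol final.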
With `CCCCC(=O)O`, the Potency entry was “inactive”.
The same measure, in the same setting: under `CC(O)CNCC(C)O` (stereo not given) stands “inactive”; under `CC(C)c1ccc(C(C)C)cc1`, “inactive”.
Same read-out and setting: under `NC1CCCCC1N` (stereo not given) stands “inactive”; under `CCCOCC(C)O` (stereo not given), “inactive”; under `Cc1ccc(C)c(S(=O)(=O)O)c1`, “inactive”.
The same measure, in the same setting: then `CCCCCCCCO`, with “inactive”; and `O=C1C(N(CO)C(=O)NCO)N(CO)C(=O)N1CO` (stereo not given), with “inactive”.
Take `COc1ccc(N)c(OC)c1`: the “activity change, negative = cytotoxicity” value was -5.79% [at 42.5 µM] (inactive).
Turning to `O=C(Cl)c1ccc(C(=O)Cl)cc1`, the Potency entry is “inactive”.
Still for that read-out and setting: then `CC(=O)OC(C)(C)C1CC=C(C)CC1` (stereo not given), with “inactive”; and `CC(=O)OCCC(C)C`, with “inactive”; and `CO[Si](CCCNCCN)(OC)OC`, with “inactive”.
As to `CCn1cc(C(=O)O)c(=O)c2cc3c(cc21)OCO3`, the Potency result is “inactive”.
On the same count and under the same terms, then `CC1(C)[C@@H](O[C@H]2O[C@H](C(=O)O)[C@@H](O)[C@H](O)[C@H]2O[C@@H]2O[C@H](C(=O)O)[C@@H](O)[C@H](O)[C@H]2O)CC[C@]2(C)[C@H]3C(=O)C=C4[C@@H]5C[C@@](C)(C(=O)O)CC[C@]5(C)CC[C@@]4(C)[C@]3(C)CC[C@@H]12`, with “inactive”.
As to `CCCCCCCC(=O)O`, the Potency entry is “inactive”.
With `CCCCCC(C)=O`, the Potency entry is “inactive”.
Same read-out and setting: then `COc1cc(NC(=O)CC(C)=O)c(OC)cc1Cl`, with “inactive”.
On the same count and under the same terms, under `COCN(COC)c1nc(N(COC)COC)nc(N(COC)COC)n1` stands “inactive”.
On the same count and under the same terms, then `Brc1ccc(Oc2ccc(Br)cc2)cc1`, with “inactive”.
Regarding `CCOC(=O)c1ccc(O)cc1`, the Potency result is “inactive”.
The same measure, in the same setting: then `Oc1ccc(Cc2ccccc2O)cc1`, with “inactive”.
Same read-out and setting: under `COC(=O)/C=C\C(=O)OC` stands “inactive”.
On the same count and under the same terms, under `Cc1ccc([N+](=O)[O-])cc1N` stands “inactive”.
Take `CCOC(=O)CC(=O)OCC`: the Potency result was “inactive”.
The same measure, in the same setting: then `OCC(O)CS` (stereo not given), with “inactive”; and `Cc1ccc(Cl)cc1`, with “inactive”; and `O=c1n(CCCN2CCN(c3cccc(Cl)c3)CC2)nc2ccccn12`, with “inactive”.
As for `Nc1cccc(N)n1`, the Potency result is “inactive”.
For `CC1(C)C(=O)N(Cl)C(=O)N1Cl`, the Potency entry is “inactive”.
Still for that read-out and setting: under `Cc1nnc(NS(=O)(=O)c2ccc(N)cc2)s1` stands “inactive”; under `CS(=O)(=O)c1ccc(Cl)cc1`, “inactive”; under `Cc1ccccc1C=O`, “inactive”.
Same read-out and setting: under `N#CCC(=O)O` stands “inactive”; under `OCc1ccc(Cl)cc1Cl`, “inactive”.
